According to PubChem BioAssay AID781 (Emory University Molecular Libraries Screening Center, 2007):
The whole screen tested about 220,000 compounds, of which about 1,600 (0.73%) were called active.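 How the source made its calls: active means inhibition above about 70% (limit read from the data); inactive means the rest.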 Shown is part of a subset that was picked to be rich in actives.

Biological target: 14-3-3 protein zeta/delta (Bos taurus) (UniProt P63103)
Assay: inhibitors of 14-3-3 zeta/Bad binding, primary screen, biochemical, TR-FRET, bovine 14-3-3 zeta (AID 781);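 further: 0% = full 14-3-3 plus peptide FRET controls and 100% = background without 14-3-3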
Conditions: TR-FRET 14-3-3zeta/Dy647-pBad peptide displacement, 1 h; at 21.7 µM; hits give high values

Sequence of 14-3-3 protein zeta/delta (Bos taurus) (P63103 whole entry, looked up): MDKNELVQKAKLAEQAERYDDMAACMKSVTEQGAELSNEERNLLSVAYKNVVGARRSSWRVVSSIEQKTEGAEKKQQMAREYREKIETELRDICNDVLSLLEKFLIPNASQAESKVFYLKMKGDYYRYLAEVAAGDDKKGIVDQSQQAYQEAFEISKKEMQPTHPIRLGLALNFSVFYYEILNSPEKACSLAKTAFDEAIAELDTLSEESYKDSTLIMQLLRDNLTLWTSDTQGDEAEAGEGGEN

inhibition, inactive:
CCN(c1ccccc1)S(=O)(=O)c1ccc(NC(=O)C(C)(C)C)cc1 4.53%, Cc1csc(NC(=O)C2CCCN2C(=O)OCC(C)C)n1 (stereo not given) -4.68%, COc1ccc(-n2nnc3c(=O)n(CC(=O)OCc4ccccc4)cnc32)cc1 7.97%, Cn1c(N)c(C(=O)COC(=O)c2ccccc2NCc2ccco2)c(=O)n(C)c1=O 0.84%, COc1ccc(N2CCN(C(=O)c3ccc4c(Cl)c5c(nc4c3)CCCC5)CC2)cc1 -10.1%, Nc1nc(-c2sc3nc4c(cc3c2N)CCCC4)nc(N2CCOCC2)n1 -13.9%, CCCCOc1ccc(CON(C(C)=O)C(C)=O)cc1Cl 3%, CNc1ccc(NC(C)=O)cc1[N+](=O)[O-] 5.82%, Cc1ccsc1/C=N/NC(=O)Cc1cc(=O)[nH][nH]1 -22.4%, Nc1nnc(SCCN2C(=O)c3ccccc3S2(=O)=O)s1 5.12%, CCOc1ccc(N=C2SC(C(=O)O)CC(=O)N2C)cc1 (stereo not given) 13.2%, Cc1ccc(-c2csc(-c3cc(C)on3)n2)cc1 0.81%, O=C(c1ccc2c(c1)N(Cc1ccc(F)cc1)C(=O)c1ccccc1S2(=O)=O)N1CCN(c2ccccn2)CC1 -4.43%, Cc1ccc(S(=O)(=O)/N=S(\C)C(C)C)cc1 (stereo not given) 1.1%, CCCCCCNS(=O)(=O)c1ccccc1Br -7.16%, COc1ccc(NC(=S)N2CCc3cc(OC)c(OC)cc3C2)cc1 -0.16%, CCOC(=O)N1CCN(CC(=O)c2c(C)[nH]c3ccccc23)CC1 -1.72%, O=C1COc2ccc(C(=O)COC(=O)C3CC(O)CN3S(=O)(=O)c3ccc(Cl)cc3)cc2N1 (stereo not given) 0.1%, Cc1ccc2nc3n(c(=O)c2c1)CCC3 -3.59%, O=C1CC(=O)Nc2cc(S(=O)(=O)N3CCN(c4cccc(C(F)(F)F)c4)CC3)ccc2N1 9.3%, CCc1ccc(S(=O)(=O)NCC(O)COc2ccc(OC)cc2)cc1 (stereo not given) -1.31%, O=C(COC(=O)Cn1cnc2ccccc2c1=O)NCC12CC3CC(CC(C3)C1)C2 1.53%, CCCCOc1ccc(N(CC(=O)NC(C)C)C(=O)CCC(=O)Nc2ccccn2)cc1 -8.63%, O=C1CCCC(O)=C1N=Nc1ccc2ncsc2c1 3.62%, CCOC(=O)N1CCN(C(=O)Cn2cnc3ccccc3c2=O)CC1 -7.01%, COc1cc(NC(=S)NCCSc2ccc(C)cc2)cc(OC)c1 -12.2%, Cc1nc2ccccc2nc1N/N=C/c1ccc(O)cc1O -9.43%, CS(=O)(=O)N(Cc1ccccc1)c1ccc(C(=O)NN=C2CCCCCC2)cc1 -15.2%, COC(=O)CNC(=O)c1ccc2c(c1)S(=O)(=O)c1ccccc1C2=O 2.96%, S=C(NCCc1ccccc1)Nc1ccccc1 -1.72%, CN(CC(=O)N1CCN(c2ccccc2)CC1)S(=O)(=O)c1cccs1 -17.7%, Cn1cc(/C=C/C(=O)N2CCCC(C(=O)c3ccc(C(F)(F)F)cc3)C2)cn1 (stereo not given) -7.47%, O=C(CCc1ccccc1)NCc1cccnc1 -1.29%, O=C(NCc1cccnc1)c1cnc2ccccc2n1 13.6%, Cc1nn(C)cc1N1C(=O)c2cccc3c(N)ccc(c23)C1=O -2.5%, CN(C)CCNC(=O)Cc1ccc([N+](=O)[O-])cc1 -6.79%, Nc1nc(SCC(=O)N2CCN(S(=O)(=O)c3ccc(Cl)cc3)CC2)n[nH]1 -16.8%, Cc1cccc(N2CCN(C(=O)/C=C/c3ccco3)CC2)c1C -4.76%, Cc1nn(CC2CC2)c(=O)n1N(C)c1ncc(C(F)(F)F)cc1Cl -11.7%, COc1cc(/C=N/N=C(\N)c2nonc2N)cc(OC)c1OC -22.2%, Cc1cc(OCCCCOc2ccc(C#N)cc2)ccc1[N+](=O)[O-] -4.45%, Cc1cc(NC(=O)CSc2nc(C(C)C)nc3sc4c(c23)CCC(C)C4)no1 (stereo not given) 2.28%, Cc1cc2nc3c(=O)n(Cc4ccccc4)c(=O)[nH]c3nc2cc1N -0.29%, COCCCNC(=S)NCCNc1nc2cc(C)c(C)cc2cc1C#N -7.08%, COc1ccccc1CNCc1cccs1 0.7%, COc1cccc(CNCCc2c[nH]c3ccccc23)c1OCc1ccccc1F 29.9%, COc1ccc(CNC(=O)C2CCN(S(C)(=O)=O)CC2)cc1 -4.78%, CN1CCN(Cc2c(O)ccc3c2oc(=O)c2ccccc23)CC1 0.82%, COc1ccccc1N1CCN(Cc2ccc(OC)c3ccccc23)CC1 37.2%, O=[N+]([O-])c1cc(Cl)cc(/C=N/NC(=S)Nc2cc(S(=O)(=O)N3CCOCC3)ccc2Cl)c1O 50.2%, N/C(=N\OC(=O)Cc1ccc([N+](=O)[O-])cc1)c1ccccn1 -17.6%, CCCCCC(=O)Nc1ccc(C(=O)N/N=C/c2ccc([N+](=O)[O-])cc2)cc1 -13.5%

inhibition, active:
COc1ccc(-c2c(C(C)=O)c(C)nc3sc4c(=O)n(-c5ccc(C)cc5)nnc4c23)cc1 81.2%, CCc1cc2c(N3CCN(c4nnc(CC)s4)CC3)ncnc2s1 76.6%, COc1ccc(-n2c(SCC(=O)Nc3sc4c(c3C#N)CCCC4)nnc2-c2ccc(O)cc2)cc1 87.9%, COc1ccc(Br)cc1CN1CCN(C(=O)c2cccc(OC)c2OC)CC1 81.3%, Cn1c(COc2ccc(Cl)cc2)nc2ccccc2c1=O 89.6%, O=S1(=O)C=C(SCCN2CCCC2)c2ccccc21 71.3%, Cc1ccc(OCC(=O)Nc2ccccc2Sc2ccc(Cl)cc2)c([N+](=O)[O-])n1 71.7% [fluorescence artefact?], Cc1ccc2nc(NCCCNC(=O)c3cnccn3)c(C#N)cc2c1 70.8%, C=CCn1c(N)c(C(=O)OCC(C)C)c2nc3ccccc3nc21 79.3% [fluorescence artefact?], COc1ccc(N2CCN(Cc3ccc(Br)s3)CC2)cc1 79.9%, CCOc1ccc(S(=O)(=O)NCC2CCCO2)cc1 (stereo not given) 90.7%, CC(O)CN(Cc1ccc(Cl)cc1)CC(C)O (stereo not given) 85.5%, O=C(COc1ccc(/C=N/NC(=O)c2ccc(O)cc2)cc1)Nc1ccc([N+](=O)[O-])cc1 74.2% [fluorescence artefact?]
